Source: PubChem BioAssay (National Center for Advancing Translational Sciences (NCATS))
DT40 TDP1 CPT: DT40-hTDP1 cell growth loss with CPT; chicken DT40 Tdp1-/-;hTDP1 cells + 20 nM CPT, ATP luminescence, 48 h; Potency, µM (doses to about 46.2 µM), most hits filed as inhibitors; 12% of 420,000 active; AID 686979; note: nearly all actives have a fitted effect of over 55% in size
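Chicken DT40 Tdp1-/- cells stably complemented with human TDP1 were seeded at 400 cells/well in medium containing 20 nM camptothecin, exposed to pin-transferred compounds, and grown at 37 °C for at least 48 hr. Viability was read as ATP luminescence.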
DT40 TDP1 no CPT: qHTS for Inhibitors of human tyrosyl-DNA phosphodiesterase 1 (TDP1): qHTS in cells in absence of CPT. 15% of 420,000 active. AID 686978, 2013. DT40 Tdp1-/- hTDP1 cells, no CPT, ATP luminescence, 48 h. Potency, µM (highest dose often 46.2 µM), actives largely listed as inhibitors; note: nearly all actives have a fitted effect of over 55% in size
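Cells were dispensed at 400 per well, compounds added by pin tool, plates incubated ≥48 hr at 37 °C, then CellTiter-Glo added for 30 min at room temperature before luminescence reading. Line: DT40 Tdp1-/- complemented with hTDP1; camptothecin omitted.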
HepG2 viability: kills HepG2 cells in TGF-b inhibitor counter-screen; 0.76% of 410,000 active; Potency, µM (top dose mostly 46.1 µM), hits mostly cytotoxic; HepG2 CAGA-GFP viability, ATP luminescence, 18 h
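HepG2 CAGA-GFP cells (1000/well, DMEM with 1% FBS) received compound, then TGF-beta at 500 pg/mL final, and were incubated 18 hours at 37 degrees C. Viability was read by CellTiter-Glo luminescence. Media-only wells were set as complete cell-killing and DMSO as no toxicity.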
TGFb inhibitor: TGF-b pathway inhibition | HepG2 CAGA-GFP TGF-b/SMAD3 reporter, GFP fluorescence, 18 h; TGF-beta stimulated, 500 pg/mL final | Potency, µM (series often up to 46.1 µM), most hits filed as inhibitors | 1.2% of 410,000 active; note: nearly all actives have a fitted effect of over 65% in size
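Inhibition was scored as loss of TGF-beta-induced (500 pg/mL final, 18 hours, 37 degrees C) GFP in HEPG2 cells carrying a CAGA-GFP reporter, in DMEM with 1% FBS. Well GFP was summed per cell; Activity was normalised to unstimulated and stimulated DMSO wells, then concentration-response fitting.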
TDP1 inh: inhibitors of human tyrosyl-DNA phosphodiesterase TDP1. recombinant TDP1, AlphaScreen DNA substrate cleavage. AID 485290. Potency, µM (doses to about 130 µM), most hits filed as inhibitors. 0.28% of 350,000 active. Q9NUW8; note: nearly all actives have a fitted effect of over 40% in size
Target sequence (Q9NUW8 whole entry, looked up): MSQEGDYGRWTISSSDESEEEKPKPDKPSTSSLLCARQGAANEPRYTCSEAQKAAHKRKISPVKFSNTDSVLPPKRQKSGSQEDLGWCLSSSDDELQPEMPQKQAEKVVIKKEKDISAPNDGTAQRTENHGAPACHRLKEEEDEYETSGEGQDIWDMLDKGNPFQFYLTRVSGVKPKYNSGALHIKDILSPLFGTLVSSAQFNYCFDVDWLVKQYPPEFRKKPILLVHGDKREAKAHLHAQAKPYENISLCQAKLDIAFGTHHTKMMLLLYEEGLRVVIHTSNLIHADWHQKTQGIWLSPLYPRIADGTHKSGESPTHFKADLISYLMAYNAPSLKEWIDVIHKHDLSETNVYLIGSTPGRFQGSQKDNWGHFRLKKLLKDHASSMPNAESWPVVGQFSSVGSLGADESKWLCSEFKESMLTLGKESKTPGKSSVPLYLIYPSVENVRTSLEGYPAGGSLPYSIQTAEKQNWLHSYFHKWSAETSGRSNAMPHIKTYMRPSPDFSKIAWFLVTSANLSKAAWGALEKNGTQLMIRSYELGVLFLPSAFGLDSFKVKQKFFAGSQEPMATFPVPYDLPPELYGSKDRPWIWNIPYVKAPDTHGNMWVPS
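Signal: AlphaScreen proximity between streptavidin donor and anti-FITC acceptor beads on intact substrate. Reaction: Tdp1 1 nM, substrate 15 nM final, 5 min RT after 15 min compound preincubation.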
IL1B secr inh: blocks inflammasome-driven IL-1 beta release | THP-1 LPS/ATP IL-1B secretion, AlphaLISA, 16 h; stronger effect = lower value | activity change, % at 57.5 µM | 4.7% of 360,000 active; in the data active = activity change below about -50%; inconclusive = mostly about -30% to -49%
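THP-1 cells pretreated 1 hr with compounds (up to 57.5 uM final), then stimulated with LPS (250 ng/mL final) plus ATP (1.25 mM final); secreted IL-1B measured by AlphaLISA after 16 hr, decreased signal indicating inhibition.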
A number is an active result; i = inactive; ? = inconclusive; nt = not tested or not shown; [ ] = remark or other dose. A selection: hits, their analogues and other compounds. The true share with any hit is near 18%. Unless noted, calls come from the whole dose curve; as a rule, active = well fitted curve in the direction sought with a large enough effect; inconclusive = small, poorly fitted or top-dose-only effect, or another doubt; inactive = no such curve, though single readings can be large; an effect the other way counts as inactive or inconclusive.

SMILES | DT40 TDP1 CPT | DT40 TDP1 no CPT | HepG2 viability | TGFb inhibitor | TDP1 inh | IL1B secr inh
COc1ccccc1S(=O)(=O)CC(O)COc1ccc(F)cc1Cl (stereo not drawn) | i | i | i | i | i | -62
COc1ccc(NC(=O)C2Cc3c(-c4ccc(NC(C)=O)cc4)ccnc3O2)cn1 (stereo not drawn) | 8.2µM | 12µM | i | i | nt | i
COc1ccc(Cn2ccc3nc(C)c(C(=O)N4CCN(c5cccc(OC)c5)CC4)cc3c2=O)cc1 | 14.6µM | ? | i | ? | i | nt
CCOc1ccc(CNC(=O)CN2C(=O)CSc3ccc(S(=O)(=O)N4CCOCC4)cc32)cc1 | i | ? | i | i | nt | i
CN1OC[C@@H]2CN(Cc3ccc4c(c3)OCO4)[C@H](c3ccc(N4CCCCC4)cc3)C[C@@H]21 | ? | ? | i | ? | nt | i
CCOc1cc(/C=N/NC(=O)N/N=C/c2ccc(O)c(OCC)c2)ccc1O | 2.59µM | 2.91µM | i | i | nt | ?
CCc1ccc(NC(=O)c2cc(S(=O)(=O)N3CCCCCC3)ccc2F)cc1 | ? | 18µM | i | i | i | nt
COc1ccc(N2CCN(C(=O)C3CCN(c4nc5ccc(C)cc5[nH]4)CC3)CC2)cc1 | 10.3µM | 8.2µM | i | i | i | nt
COc1ccc(NS(=O)(=O)c2cccc(C(=O)NNC(=O)c3ccc(=O)[nH]c3)c2)cc1 | i | i | i | i | i | i
COc1cc2cc(CNc3ccc(C)cc3)c(=O)n(CC(=O)Nc3ccc(C(C)C)cc3)c2cc1OC | nt | nt | i | i | i | nt
O=C(Nc1nc(-c2ccc(F)c(F)c2)cs1)C1=COCCO1 | ? | ? | i | i | i | i
CO/N=C/c1ccc(Oc2ccc([N+](=O)[O-])cc2[N+](=O)[O-])c(OC)c1 | ? | 16.4µM | i | i | i | i
CCC/C=C/c1ccc(CN2C(C)C(=O)N(Cc3cn(CC4CCCCC4)nn3)CCS2(=O)=O)cc1 (stereo not drawn) | ? | 20.6µM | i | ? | nt | i
N#C/C(=C\c1ccc(Cl)cc1)c1nc2ccccc2[nH]1 | i | i | i | i | i[12.3 µM] | nt
COc1cccc(Cn2c(=O)c(-c3ccc(F)cc3)nc3cnc(N4CCNCC4)nc32)c1 | 13µM | 23.1µM | nt | nt | nt | nt
CC(C)c1cc(Cn2c3ccccc3c(=O)n2C(C)Cn2cc(COc3ccccc3)nn2)on1 (stereo not drawn) | ? | ? | nt | nt | nt | i
COc1ccc(CNC(=O)c2cc3cc(OC)ccc3oc2=O)cc1 | 18µM | 12µM | i | i | i | i
Cc1ccc(S(=O)(=O)NCc2ccccc2)cc1C(=O)NCC(C)(C)N1CCOCC1 | ? | ? | i | i | nt | i
CCn1c(SCC(=O)N=Nc2c(O)[nH]c3ccccc23)nnc1-c1ccc(C(C)(C)C)cc1 | nt | nt | nt | nt | i | nt
COc1ccc(CCN(C)C(=O)c2ccc(COc3ccccc3)o2)cc1OC | ? | ? | i | i | i | ?
NC(=O)c1ccc(NC(=O)COC(=O)c2cccc(Oc3ccccc3)c2)cc1 | i | i | i | i | i | i
COc1ccc(CN2CCCC(n3cc(C(=O)N4CCCCC4)nn3)C2)c(OC)c1OC (stereo not drawn) | i[9.04 µM] | i | nt | nt | nt | nt
O=C(NNC(=O)c1cc(Cl)ccc1O)c1cccs1 | ? | 18µM | i | i | i[0.0935 µM] | i
Cc1noc(C)c1S(=O)(=O)NCc1cccc(Cl)c1 | i | i | i | i | i | i
Cc1cccc2c1N(Cc1ccccc1OCCC(C)C)C(=O)C2=O | 15µM | 12µM | i | nt | i | nt
O=C(NNc1ccccc1[N+](=O)[O-])Nc1ccc(Cl)c(Cl)c1 | ? | ? | i | ? | i | -92.8
C[N+]1(C)CCC[C@H]1C(=O)[O-] | nt | nt | nt | nt | i | nt
